SNCA viab count = counter-screen for SNCA expression inhibitors: cell viability; hit rate 0.12% among 150,000; HEK-293-SNCA-luc viability, GF-AFC fluorescence, 24 h; Potency, µM (series often up to 57.1 µM), for the others: top-dose activity change, negative = cytotoxicity, actives largely listed as cytotoxic;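 also: 0% = DMSO-treated cells and -100% = medium-only wells without cells; nearly all actives have a fitted effect of over 30% in size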
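Cytotoxicity counterscreen: after 24 h compound treatment of genome-edited SNCA-luciferase HEK-293 cells, live-cell protease substrate GF-AFC read by fluorescence after 30 min; activity scaled between DMSO (0%) and medium-only (-100%), curves Hill-fitted.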
HEK293 tox = kills HEK 293 cells; HEK 293 viability, ATP luminescence (CellTiter-Glo), 48-72 h; Potency, µM (doses to about 115 µM), without a hit: at the highest dose activity change, negative = cytotoxicity, usual class: inhibitors; hit rate 6.6% among 94,000; AID 1345083; also: nearly all actives have a fitted effect of over 60% in size
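Cytotoxicity was scored by loss of ATP-coupled luminescence (CellTiter-Glo) in HEK 293 cells. Compound treatment ran 48 or 72 hr at 37 degree Celsius, 5% CO2, 95% humidity.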
Luciferase inh = inhibitors of firefly (Photinus pyralis) luciferase | purified P. pyralis luciferase, luminescence, biochemical | Potency, µM (highest dose often 115 µM), hits mostly inhibitors | hit rate 2.5% among 76,000; also: nearly all actives have a fitted effect of over 65% in size
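Cell-free enzyme assay, 10nM P. pyralis luciferase, luciferin and ATP each at 10uM. Inhibition profiled over a 6-point titration, read as luminescence.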
SNCA expr inh = SNCA gene expression inhibition. Potency, µM (doses to about 57.2 µM), for the others: at the highest dose activity change, negative = inhibition, usual class: inhibitors. HEK-293 SNCA-luciferase knock-in, luminescence, 24 h. hit rate 0.17% among 140,000;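 also: plate controls were DMSO cells for no effect and cell-free wells for full effect; nearly all actives have a fitted effect of over 45% in size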
3T3 cytotox = cytotoxic compounds in NIH 3T3 cells | AID 1345082 | Potency, µM (series often up to 96.7 µM), for the others: top-dose activity change, negative = cytotoxicity, actives largely listed as inhibitors | hit rate 4.3% among 94,000 | NIH 3T3 viability, CellTiter-Glo ATP luminescence, 48-72 h; also: nearly all actives have a fitted effect of over 55% in size
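NIH 3T3 cells at 400 cells/well received 23 nL of compound by pintool and were incubated 48 or 72 h at 37 °C. Viability was read as ATP-coupled CellTiter-Glo luminescence.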
hNpr1 antagonist = human Npr1 receptor antagonism. HEK293 hNpr1 GloSensor cGMP, ANP-stimulated luminescence. hit rate 1.6% among 76,000. Potency, µM (top dose mostly 46.3 µM), without a hit: at the highest dose activity change, negative = inhibition, most hits filed as inhibitors; calls by dose curve; also: nearly all actives have a fitted effect of over 60% in size
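Compound pre-incubated 30 min at room temperature on GloSensor-loaded HEK293 cells stably carrying hNpr1 and the pGS-40F cGMP biosensor. Stimulation uses hNppA at 0.1 nM final; luminescence is taken at baseline and 20 min post-agonist.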
The depositor's hits bear a star; i = inactive; ? = inconclusive; . = no result given; [ ] = another dose, or the depositor's remark. Sampled rows, rich in hits. Any-hit rate of the full collection: about 7.4%. Unless noted, calls follow the shape of the dose curve; as a rule, active = well fitted curve in the direction sought with a large enough effect; inconclusive = small, poorly fitted or top-dose-only effect, or another doubt; inactive = no such curve, though single readings can be large; an effect the other way counts as inactive or inconclusive. Unless noted, % is scaled to controls: 0 for no effect and ±100 for the full control effect; potency is read from the fitted curve at half-maximal effect.

SMILES	SNCA viab count	HEK293 tox	Luciferase inh	SNCA expr inh	3T3 cytotox	hNpr1 antagonist
Cc1ccc(C2=NC3(CCN(C(=O)c4cc(Cl)ccc4F)CC3)ON2)cc1	4%	?	?	-4%	?	-12%
Cc1[nH]c2c(F)cccc2c1CC(=O)NC(c1cnn(C)c1)C1CC(O)C1 (stereo not given)	2%	5%	i	-1%	-3%	-2%
Cn1ncc(N2CCC(NC(=O)c3ccc4c(c3)OCO4)CC2)cc1=O	-10%	-11%	i	16%	-1%	-4%
COc1ccccc1N1CCN(C2CCCN(C(=O)c3ccc4nc(C)[nH]c4c3)C2)CC1 (stereo not given)	4%	-17%	i	?	-11%	1%
CC(=O)Nc1ccc(C2(C(=O)NCc3cccs3)CCC2)cc1	3%	4%	i	9%	i	0%
CCc1nc2c(c(-c3ccc(Cl)cc3)n1)CN(Cc1ccc(OC)cc1)CC2	?	?	i	?	35µM*	2%
O=C1N[C@H](CCC(=O)N2CCCC2)C(=O)Nc2ccccc21	-4%	9%	i	-1%	i	6%
O=C1COCCN1c1cc(-c2cnc3[nH]ccc3c2)cn2cncc12	2%[87.6 µM]	?	i	4%[87.6 µM]	-22%[138 µM]	2%[70.6 µM]
CN1C(=O)C2(CCN([S+](=O)([O-])c3cccc(C(F)(F)F)c3)C2)c2ccccc21 (stereo not given)	?	?	i	?	?	11%
COc1cc(C)c(C)cc1S(=O)(=O)N1CC(C)(C)[C@@](C)(O)C1	3%	i	i	-21%	4%	11%
CC(=O)NCCC1CCN(C(=O)Nc2ccc(C)c(F)c2)CC1	1%	3%	5µM*	?	i	-28%
CCc1nncn1C1CCN(S(=O)(=O)c2ccccc2C)CC1	0%	0%	i	-1%	-12%	-9%
CN(C)C[C@@H]1CN(c2ncccn2)C[C@H]1NC(=O)Cc1ccc(F)cc1	6%	i	i	1%	2%	10%
Fc1ccc(CNC[C@H]2Cn3c(-c4ccc(Cl)cc4)cnc3CO2)cc1	-8%[87.6 µM]	79µM*	i	?	?	?
COc1ccc([C@H]2C[C@@H](O)[C@@H](O)[C@@H]2NCc2cccc(OC)c2)cc1	-26%[87.6 µM]	-19%[172 µM]	i	2%[87.6 µM]	?	-20%[70.6 µM]
Cc1cccc(NC(=O)c2ccc3c(c2)N(C)C2CCCCCN2C3=O)c1 (stereo not given)	11%[12.5 µM]	?	35µM*	174%	?	-1%
COc1ccccc1C(=O)N1CCCC2(COc3ccccc3C(=O)N2)C1 (stereo not given)	2%	?	i	-13%	?	?
O=C(NCc1ccc(F)cc1)c1nn(CCOc2ccccc2)c2c1CNCC2	-4%	40µM*	.	?	?	.
COc1ccc(C(=O)N2CCc3ccc(C(=O)NCc4cccc(OC)c4)cc32)cc1	?	79µM*	i	5%	?	2%
O=C(NC1CCCCCC1)c1cn2cc(-c3cccc(C(F)(F)F)c3)sc2n1	-6%	-24%	.	4%	-8%	.
C[C@@H](O)CNc1nccc(C2(c3ccccc3Cl)CCNCC2)n1	-10%	-5%	i	-18%	-8%	2%
CCN(C(=O)Cn1cccc1-c1nc(-c2ccc(OC)c(F)c2)no1)c1ccccc1	?	45µM*	i	1%	?	-3%
CCc1noc(-c2nc(-c3cccc(F)c3)no2)n1	13%	-7%	25µM*	68%	i	-21%
COc1ccccc1-c1cccc(CN2CCC(N[S+](=O)([O-])c3ccc(C)cc3)CC2)c1	0%	35µM*	.	-26%	?	.
Cc1nc(C)c(C(=O)N2CCCCCCNC(=O)[C@@H]3CCC[C@@H]32)s1	?	2%	i	-7%	-10%	4%
Cn1ccc(C(=O)N2CC3ON=C(C(=O)N4CCN(c5ncccn5)CC4)C3C2)n1 (stereo not given)	7%	i	.	6%	i	.
Cn1ccc(C(=O)N2CC3ON=C(C(=O)N4CCOCC4)C3C2)n1 (stereo not given)	-1%	4%	.	?	2%	.
